We go through 14 compounds from PubChem BioAssay (Tox21).

The nature of assay [1]: qHTS assay to identify small molecule antagonists of the glucocorticoid receptor (GR) signaling pathway - cell viability counter screen (AID 720693). Further: nearly all actives have a fitted effect of over 55% in size. In general terms: qHTS replaces the single test concentration by a dilution series.
Assay [2] is described as follows: qHTS assay for identifying genotoxic compounds that show differential cytotoxicity against isogenic chicken DT40 cell lines with known DNA damage response pathways - wild type cell line (AID 743012). Further: nearly all actives have a fitted effect of over 60% in size. Further: potency means the concentration at half of the fitted maximal effect. The gist of the method: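 Viability by ATP luminescence (CellTiter-Glo, 30 min RT) after 40 h compound treatment at 37 C/5% CO2, using 300 parental DNA repair-proficient DT40 cells per well.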

Assay [3] is described as follows: qHTS assay for identifying genotoxic compounds that show differential cytotoxicity against isogenic chicken DT40 cell lines with known DNA damage response pathways - Rev3 mutant cell line (AID 743014). Further: nearly all actives have a fitted effect of over 55% in size. Further: potency means the concentration at half of the fitted maximal effect.
Assay [4] can be described thus: qHTS assay for identifying genotoxic compounds that show differential cytotoxicity against isogenic chicken DT40 cell lines with known DNA damage response pathways - Rad54/Ku70 mutant cell line (AID 743015). Further: nearly all actives have a fitted effect of over 60% in size. Further: potency means the concentration at half of the fitted maximal effect.
The nature of assay [5]: qHTS assay to identify small molecule antagonists of the androgen receptor (AR) signaling pathway - cell viability counter screen (AID 743033; further: nearly all actives have a fitted effect of over 45% in size).
The nature of assay [6]: qHTS assay to identify small molecule antagonists of the androgen receptor (AR) signaling pathway using the MDA cell line - cell viability counter screen (AID 743041; further: nearly all actives have a fitted effect of over 45% in size). The gist of the method: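 qHTS viability read-out; MDA-kb2 AR-luc; R1881-stimulated; 16 h exposure at 37C, 0% CO2; CellTiter-Fluor, 30 min; fluorescence intensity.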
A short description of assay [7]: qHTS assay to identify small molecule antagonists of the thyroid receptor (TR) signaling pathway - cell viability counter screen (AID 743064). Further: nearly all actives have a fitted effect of over 50% in size. Further: potency means the concentration at half of the fitted maximal effect. The gist of the method:
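Fluorescence from CellTiter-Fluor, added after 23.5 h exposure at 37 °C, reported viability of GH3.TRE-Luc cells co-treated with compound and 1 nM T3. Measured in the same wells as the luciferase TR readout.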

A short description of assay [8]: qHTS assay to identify small molecule antagonists of the thyroid receptor (TR) signaling pathway (AID 743065). Further: series mostly up to about 70 µM; nearly all actives have a fitted effect of over 55% in size. The gist of the method: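 GH3.TRE-Luc rat pituitary cells carrying two TR response elements driving luciferase were plated for 4 h, given compound plus 1 nM T3 (final), and incubated 23.5 h at 37 C. ONE-Glo luminescence measured reporter inhibition; CellTiter-Fluor fluorescence tracked cytotoxicity.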

The subject of assay [9] is thyroid hormone receptor (rat, GH3 cells). Kind of assay: qHTS assay to identify small molecule agonists of the thyroid receptor (TR) signaling pathway (AID 743066; calls by dose curve).
Assay [10] deals with Estrogen receptor (Homo sapiens) (UniProt P03372). The assay is described as follows: qHTS assay to identify small molecule antagonists of the estrogen receptor alpha (ER-alpha) signaling pathway (AID 743069; active means well fitted curve in the direction sought with a large enough effect in the signal ratio in the repeat runs, not every such curve was filed as active; the % refers to the signal ratio). In outline: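 Screening used a UAS-driven beta-lactamase reporter integrated into HEK293 cells expressing ER-alpha, stimulated with 17beta-estradiol alongside test compounds over 18 hr at 37C; signal came from LiveBLAzer B/G FRET fluorescence.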
Chain of Estrogen receptor (Homo sapiens) (P03372 whole entry, looked up): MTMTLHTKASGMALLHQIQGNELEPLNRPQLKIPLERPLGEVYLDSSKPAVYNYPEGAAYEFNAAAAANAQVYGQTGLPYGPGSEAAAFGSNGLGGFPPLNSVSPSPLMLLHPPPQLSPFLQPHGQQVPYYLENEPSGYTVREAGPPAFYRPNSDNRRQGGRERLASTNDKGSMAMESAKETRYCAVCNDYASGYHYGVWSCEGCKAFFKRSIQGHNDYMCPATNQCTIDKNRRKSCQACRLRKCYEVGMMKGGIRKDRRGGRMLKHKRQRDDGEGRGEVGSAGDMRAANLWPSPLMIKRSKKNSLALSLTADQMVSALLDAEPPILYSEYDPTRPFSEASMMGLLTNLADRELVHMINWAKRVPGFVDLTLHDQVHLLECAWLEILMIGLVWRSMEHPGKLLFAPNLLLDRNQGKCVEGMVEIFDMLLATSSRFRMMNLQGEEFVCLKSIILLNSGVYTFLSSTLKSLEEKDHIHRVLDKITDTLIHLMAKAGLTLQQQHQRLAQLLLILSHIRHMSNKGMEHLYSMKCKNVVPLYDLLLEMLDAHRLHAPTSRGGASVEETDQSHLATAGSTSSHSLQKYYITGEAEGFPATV

Assay [11] can be described thus: qHTS assay to identify small molecule antagonists of the estrogen receptor alpha (ER-alpha) signaling pathway - cell viability counter screen (AID 743074; calls by dose curve; further: nearly all actives have a fitted effect of over 45% in size).
The target in assay [12] is Estrogen receptor (Homo sapiens) (UniProt P03372). Kind of assay: qHTS assay to identify small molecule agonists of the estrogen receptor alpha (ER-alpha) signaling pathway (AID 743075; calls by dose curve).
Assay [13] shares this target. The assay is described as follows: qHTS assay to identify small molecule agonists of the estrogen receptor alpha (ER-alpha) signaling pathway using the BG1 cell line (AID 743079). Further: nearly all actives have a fitted effect of over 20% in size. Further: potency means the concentration at half of the fitted maximal effect.
Assay [14] is described as follows: qHTS assay to identify small molecule antagonists of the estrogen receptor alpha (ER-alpha) signaling pathway using the BG1 cell line (AID 743080; calls by dose curve;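 further: BG1 cells stimulated with 17beta-estradiol alongside compound; series mostly up to about 70 µM; nearly all actives have a fitted effect of over 25% in size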). The gist of the method: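 Readout is ONE-Glo luminescence, taken 30 min at room temperature after reagent addition, preceded by a CellTiter-Fluor viability read; BG1-Luc-4E2 cells had received compound and 17beta-estradiol for 21.5 h at 37 C.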

Assay [15] is described as follows: qHTS assay to identify small molecule antagonists of the estrogen receptor alpha (ER-alpha) signaling pathway using the BG1 cell line - cell viability counter screen (AID 743081).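 Further: compound given together with 17beta-estradiol as the ER stimulus; series mostly up to about 70 µM; nearly all actives have a fitted effect of over 45% in size.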
A further assay addresses Aromatase (Homo sapiens) (UniProt P11511). Kind of assay: qHTS assay to identify aromatase inhibitors (AID 743083). Further: series mostly up to about 70 µM; nearly all actives have a fitted effect of over 55% in size.
In assay [16] the target is Androgen receptor (Homo sapiens) (UniProt P10275). The assay is described as follows: qHTS assay to identify small molecule antagonists of the androgen receptor (AR) signaling pathway (AID 743035; active means well fitted inhibition curve with a large enough effect in the signal ratio in the repeat runs, not every such curve was filed as active; the % refers to the signal ratio). In outline:
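Antagonist mode: AR-bla HEK293 cells co-treated with test compounds and agonist R1881 for 16 h at 37C, 5% CO2. Beta-lactamase activity read as FRET fluorescence after 2 h room-temperature substrate loading.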

Assay [17] has the same target. Kind of assay: qHTS assay to identify small molecule agonists of the androgen receptor (AR) signaling pathway (AID 743036; active means well fitted activation curve with a large enough effect in the signal ratio in the repeat runs, with a control signal flat, not every such curve was filed as active; the % refers to the signal ratio). In outline: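 Fluorescence from a beta-lactamase FRET substrate served as read-out in AR-UAS-bla GripTite HEK293 cells. Cells were treated with DMSO-dissolved compounds for 16 h at 37C, then with LiveBLAzer B/G substrate for 2 h at room temperature.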

Assay [18] has the same target. The assay is described as follows: qHTS assay to identify small molecule agonists of the androgen receptor (AR) signaling pathway using the MDA cell line (AID 743040; further: nearly all actives have a fitted effect of over 20% in size). The gist of the method:
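Agonist activity is measured as luciferase luminescence in human MDA-kb2 cells whose MMTV reporter responds to both AR and GR. Compounds in DMSO incubate 16 h at 37C, 0% CO2, and ONE-Glo is read after 30 min.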

The target is the same in assay [19]. The assay is described as follows: qHTS assay to identify small molecule antagonists of the androgen receptor (AR) signaling pathway using the MDA cell line (AID 743042; further: nearly all actives have a fitted effect of over 55% in size). The gist of the method: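 MDA-kb2 cells (human breast carcinoma, stably carrying an MMTV-luciferase reporter responsive to AR and GR) were plated at 3,000 cells/well and preincubated 5 hr at 37C, then given compound plus R1881 agonist for 16 h. ONE-Glo luminescence was read.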

Several values for one entry are separate records, joined by “and”; a condition that tells them apart may be missing. Equal values may be shown once. Results filed as inconclusive are left out. More than one record can exist for a structure, and the calls need not agree. Activity calls are given as the source filed them. Unless noted, the call rests on the fitted dose curve; in most records, active means well fitted curve in the direction sought with a large enough effect in the repeat runs; inconclusive means weak or mixed curves; inactive means no such curve, though single readings can be large; an effect the other way counts as inactive or inconclusive.

Chain of Androgen receptor (Homo sapiens) (P10275 whole entry, looked up): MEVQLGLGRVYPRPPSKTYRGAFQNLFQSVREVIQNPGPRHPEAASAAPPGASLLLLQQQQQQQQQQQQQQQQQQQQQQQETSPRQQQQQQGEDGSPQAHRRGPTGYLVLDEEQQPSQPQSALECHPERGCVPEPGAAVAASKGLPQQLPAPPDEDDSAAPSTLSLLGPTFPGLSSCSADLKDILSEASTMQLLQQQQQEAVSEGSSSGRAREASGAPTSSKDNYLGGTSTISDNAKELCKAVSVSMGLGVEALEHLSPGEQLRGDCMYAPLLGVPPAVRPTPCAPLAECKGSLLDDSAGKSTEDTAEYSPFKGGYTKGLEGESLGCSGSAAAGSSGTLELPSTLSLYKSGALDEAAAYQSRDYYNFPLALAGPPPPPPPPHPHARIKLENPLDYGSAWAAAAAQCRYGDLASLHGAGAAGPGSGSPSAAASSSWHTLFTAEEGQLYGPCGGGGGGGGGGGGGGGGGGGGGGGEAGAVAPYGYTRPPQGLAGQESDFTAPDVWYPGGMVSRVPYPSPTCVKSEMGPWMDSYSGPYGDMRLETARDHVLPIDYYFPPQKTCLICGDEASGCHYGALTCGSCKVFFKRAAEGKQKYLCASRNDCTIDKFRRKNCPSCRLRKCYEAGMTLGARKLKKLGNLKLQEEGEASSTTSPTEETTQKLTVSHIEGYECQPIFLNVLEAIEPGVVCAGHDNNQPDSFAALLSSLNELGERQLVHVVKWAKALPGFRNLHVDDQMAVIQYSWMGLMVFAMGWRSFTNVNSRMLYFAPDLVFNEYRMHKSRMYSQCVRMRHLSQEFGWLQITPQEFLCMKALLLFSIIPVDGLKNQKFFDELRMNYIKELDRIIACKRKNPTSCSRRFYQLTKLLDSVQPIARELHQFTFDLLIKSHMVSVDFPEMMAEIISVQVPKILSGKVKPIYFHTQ
Chain of Aromatase (Homo sapiens) (P11511 whole entry, looked up): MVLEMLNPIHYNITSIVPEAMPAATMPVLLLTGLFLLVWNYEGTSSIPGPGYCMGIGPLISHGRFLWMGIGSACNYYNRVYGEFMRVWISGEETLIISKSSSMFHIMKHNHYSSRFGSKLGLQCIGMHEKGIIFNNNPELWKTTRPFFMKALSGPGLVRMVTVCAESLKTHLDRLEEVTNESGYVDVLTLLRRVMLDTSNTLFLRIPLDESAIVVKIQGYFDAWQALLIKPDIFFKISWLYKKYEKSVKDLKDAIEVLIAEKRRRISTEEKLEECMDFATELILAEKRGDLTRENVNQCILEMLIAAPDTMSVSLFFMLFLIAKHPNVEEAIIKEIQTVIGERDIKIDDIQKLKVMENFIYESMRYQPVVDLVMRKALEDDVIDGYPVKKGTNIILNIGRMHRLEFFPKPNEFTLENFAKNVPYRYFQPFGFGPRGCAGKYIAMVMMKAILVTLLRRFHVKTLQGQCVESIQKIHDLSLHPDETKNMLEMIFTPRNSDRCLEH

For the compound `CC1=NN(c2ccccc2)C(=O)C1`, the Potency entry in [1], in assay [2], in [3], in [4], in assay [6] and in assay [7] was “inactive” in each case. Moreover, the Potency result in assay [8], in assay [10], in assay [12], in assay [13], in [14] and in [15] was “inactive” in each case. Further, in the assay with Aromatase (Homo sapiens), the Potency result was “inactive”. Further, the compound was called inactive in [5], in [9] and in assay [11].

Take `CCn1cc(C(=O)O)c(=O)c2ccc(C)nc21`: the Potency result in assay [1], in [2], in assay [3], in assay [4], in assay [6] and in assay [7] was “inactive” in each case. Moreover, the Potency result in [8], in assay [10], in assay [12], in assay [13], in assay [14] and in assay [15] was “inactive” each time. Also, the Potency entry in the assay with Aromatase (Homo sapiens) is “inactive”. The outcome in assay [5], in assay [9] and in [11] was inactive.

Consider `Cc1cccc2ccccc12`, for which the Potency result in assay [1], in assay [2], in [3], in assay [4], in [6] and in assay [7] was “inactive” in each case. Also, the Potency entry in [8], in assay [10], in [12], in assay [13], in [14] and in assay [15] was “inactive” each time. For the same compound, the Potency result in the assay with Aromatase (Homo sapiens) is “inactive”. The compound was classed as inactive in [5], in assay [9] and in assay [11].

As for `COC(=O)c1ccc(C=O)cc1`, the Potency result in assay [1], in assay [2], in [3], in assay [4], in [6] and in assay [7] was “inactive” in each case. The Potency result in assay [8], in [10], in assay [12], in [13], in assay [14] and in assay [15] was “inactive” each time. In the assay with Aromatase (Homo sapiens), the Potency result was “inactive”. Besides, the compound was classed as inactive in [5], in assay [9] and in assay [11].

With `COCC(C)N` (stereo not drawn), the Potency entry in [1], in assay [2], in assay [3], in [4], in assay [16] and in assay [18] was “inactive” throughout. For the same compound, the Potency entry in [6], in assay [19], in assay [7], in assay [8], in assay [10] and in assay [12] was “inactive” in each case. The Potency result (in assay [13]; in assay [14]; in assay [15]; in the assay with Aromatase (Homo sapiens)) was “inactive” in each case. Moreover, the call in assay [17], in assay [9] and in assay [11] was inactive.

`NC(=O)OCC(COC(N)=O)c1ccccc1`: the Potency result in assay [1], in assay [2], in assay [3], in [4], in assay [16] and in [18] was “inactive” throughout. Also, the Potency entry in assay [6], in [19], in [7], in assay [8], in assay [10] and in assay [12] was “inactive” each time. The Potency result (in [13]; in [14]; in assay [15]; with Aromatase (Homo sapiens)) was “inactive” each time. Also, the compound was classed as inactive in assay [17], in [9] and in assay [11].

For the compound `COc1ccccc1NC(=O)CC(C)=O`, the Potency entry in [1], in [2], in [3], in assay [4], in [6] and in [7] was “inactive” in each case. Moreover, the Potency entry in assay [8], in assay [10], in assay [12], in assay [13], in [14] and in [15] was “inactive” each time. For the same compound, in the assay with Aromatase (Homo sapiens), the Potency result was “inactive”. The call in [5] and in assay [9] was inactive.

For `O=c1cc[nH]c(=O)[nH]1`, the Potency entry in [1], in assay [2], in [3], in assay [4], in assay [6] and in assay [7] was “inactive” each time. The Potency entry in [8] and in [15] was “inactive” throughout. For the same compound, the compound was called inactive in [5], in assay [9] and in [11].

Take `N[C@@H](Cc1c[nH]c2ccccc12)C(=O)O`: the Potency entry in assay [1], in [2], in [3], in [4], in assay [6] and in assay [7] was “inactive” each time. The Potency result (in assay [8]; in [15]; with Aromatase (Homo sapiens)) was “inactive” throughout. For the same compound, the result in [5], in assay [9] and in assay [11] was inactive.

Regarding `COc1cc(C=O)ccc1O`, the Potency result in assay [1], in assay [2], in [3], in assay [4], in [18] and in [6] was “inactive” throughout. Also, the Potency result in [19], in assay [7], in assay [8], in [12], in assay [13] and in assay [14] was “inactive” in each case. For the same compound, the Potency result (in [15]; with Aromatase (Homo sapiens)) was “inactive” in each case. In addition, the compound was classed as inactive in assay [5], in [17], in assay [9] and in assay [11].

On to `COC(=O)C1CCC(C(=O)OC)CC1` (stereo not drawn), for which the Potency entry in assay [1], in assay [2], in assay [3], in assay [4], in [6] and in [7] was “inactive” each time. Also, the Potency entry in [8], in assay [10], in [12], in assay [13], in assay [14] and in assay [15] was “inactive” in each case. For the same compound, in the assay with Aromatase (Homo sapiens), the Potency result was “inactive”. Moreover, the call in assay [5], in [9] and in [11] was inactive.

Consider `O=[N+]([O-])c1ccc(O)cc1`, for which the Potency entry in [1], in [6], in assay [10], in assay [12], in assay [13] and in assay [14] was “inactive” in each case. Besides, the Potency result (in [15]; in the assay with Aromatase (Homo sapiens)) was “inactive” each time. Moreover, the Potency in assay [2] is 27.3 µM (active) and 61.1 µM (active); in assay [3] it was “inactive and 43.3 µM (active) and 54.5 µM (active)”; in assay [4] it was “inactive and 54.5 µM (active)”; in [7], 61.1 µM (active). For the same compound, the compound was classed as inactive in [5] and in [11].

With `c1ccc2[nH]c(-c3cscn3)nc2c1`, the Potency result in [1], in assay [16], in [18], in assay [6], in assay [19] and in assay [7] was “inactive” in each case. Besides, the Potency entry (in assay [8]; in assay [10]; in assay [12]; in assay [15]; in the assay with Aromatase (Homo sapiens)) was “inactive” in each case. The Potency entry in [2] is “inactive and 69 µM (active)”; in [3] it was “inactive and 54.5 µM (active)”; in [4], “inactive and 48.6 µM (active)”; in assay [13], 16.8 µM (active) and 24.5 µM (active) and 9.69 µM (active). For the same compound, the compound was classed as inactive in assay [5], in [17], in assay [9] and in assay [11].

As to `O=C(O)CCCCC1CCSS1` (stereo not drawn), the Potency result in assay [1], in assay [2], in assay [3], in assay [4], in [6] and in assay [7] was “inactive” throughout. Moreover, the Potency result in assay [8], in assay [10], in [12], in assay [13], in [14] and in assay [15] was “inactive” each time. For the same compound, in the assay with Aromatase (Homo sapiens), the Potency result was “inactive”. In addition, the compound was called inactive in assay [5], in assay [9] and in assay [11].
